# Experimental data as given in the supplement of paper PMC6555819.
# Columns and labels:
# Experiment in all cases: PBM binding z-score (relative to random genomic background probes); higher = stronger binding; sequences stand for … in GC…GCGATTGACAGCGTAGAATGAAGG
# [1] = tested on: FXR:RXRa (NR concentration 270 nM, RXRa partner concentration 90 nM)
# Summary of the method: (§1)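 Ligand-free nuclear receptor dimers were applied to custom Agilent 4×180K protein-binding microarrays whose double-stranded probes carried direct-repeat seeds, single-nucleotide variants, half-site ablations and random human genomic background sequences in 34-nt variable regions. Incubation lasted 1 h. Binding z-scores were computed against the random background probes from regression-normalized fluorescence.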
# [2] = tested on: LXRa:RXRa (NR concentration 270 nM, RXRa partner concentration 90 nM)
# Summary of the method: as §1
# [3] = tested on: LXRa homodimer (NR concentration 270 nM)
# Summary of the method: as §1
# [4] = tested on: LXRb:RXRa (NR concentration 270 nM, RXRa partner concentration 90 nM)
# Summary of the method: as §1
# [5] = tested on: LXRb homodimer (NR concentration 270 nM)
# Summary of the method: as §1
# [6] = tested on: PPARa:RXRa (NR concentration 270 nM, RXRa partner concentration 90 nM)
# Summary of the method: as §1
# [7] = tested on: PPARg:RXRa (NR concentration 180 nM, RXRa partner concentration 90 nM)
# Summary of the method: as §1
# [8] = tested on: PPARg:RXRa 270nM:90nM, anti-RXR (NR concentration 270 nM, RXRa partner concentration 90 nM)
# Summary of the method: as §1
# [9] = tested on: PPARg:RXRa 30nM:10nM, anti-RXR (NR concentration 30 nM, RXRa partner concentration 10 nM)
# Summary of the method: as §1
# [10] = tested on: PPARg:RXRa 90nM:30nM, anti-RXR (NR concentration 90 nM, RXRa partner concentration 30 nM)
# Summary of the method: as §1
Sequence,PBM binding z-score [1],PBM binding z-score [2],PBM binding z-score [3],PBM binding z-score [4],PBM binding z-score [5],PBM binding z-score [6],PBM binding z-score [7],PBM binding z-score [8],PBM binding z-score [9],PBM binding z-score [10]
ACTATTAGTTGAGACGAGGGCAACCGTTAGGTTG,0.584,0.15,0.0603,-0.161,0.0285,0.115,0.198,-0.206,-0.415,-0.374
CGTCCAAGGTCATAGTAGGTCAGTGAAGACAGAT,7.5,7.17,4.25,5.79,1.31,5.54,5.27,5.42,2.67,4.32
ATCTCCAGGTAACCAAGTTCAGTGAATGCCGAAC,0.454,0.776,1.02,0.753,0.946,0.696,0.227,0.427,0.0617,0.231
TCTATTAGTTGTAGGGCAACCGACGAGTCCGTTT,0.532,0.422,0.481,0.268,0.355,1.1,0.164,1.78,3.28,2.49
GAAGACAGGTGAAACGCAGGTAACTCAGGGTGGC,0.0149,0.318,-0.652,-0.0898,-0.743,1.14,0.681,0.383,-0.249,-0.0724
ACAGACAGGTGATGAAGGTAACTCCGGCTATCAT,0.229,0.181,-0.0879,-0.149,-0.444,0.23,0.658,-0.261,-0.0835,-0.0688
CGAAATAGGTCAAGGACAGTGAATCTCCGCACGC,5.6,4.09,0.715,3,0.676,5.27,7.22,6.58,4.2,6.39
ACTAACAGGCCAAGTTTGGGTCACTCAAACAAAG,0.517,0.251,-0.258,0.977,0.105,1.45,0.241,0.254,-0.0822,0.083
GGAACGAGGGCAAGGTTGATAGCATCTGTCGACG,0.705,0.414,-0.458,0.32,-0.386,2.82,4.49,5.17,3.62,4.91
GCTACTGGGGCATCAGCAGGTTACCATAACTTAA,-0.035,-0.127,-0.19,0.88,-0.858,1.74,2.37,2.01,0.134,1.34
GCATATAGGTAATACAATGTGAAAGTCCGATTGT,0.12,-0.102,0.125,-0.0369,-0.0471,0.701,1.29,0.561,0.448,0.672
ATCGAAAGGTCTACGAGGTGAGTATACACCGTTT,0.287,0.343,-0.515,0.353,-0.0521,1.03,0.797,0.573,0.114,0.523
GGAACGAGGGCAAGTTGAGAGCAGAGTTTGATGG,1,0.529,-0.352,0.383,-0.627,1.72,0.945,1.34,0.0684,0.629
TCAAGTAGGTTAGGGGCATTCAGAATGGCGTCGA,0.99,0.718,0.21,1.28,0.587,2.19,2.64,3.58,3.71,3.65
GCTAGTTGGTCAGTAAAAGGTAACACACCGGTCG,0.0852,0.248,0.0445,0.107,-0.224,0.694,0.783,0.945,0.0648,0.29
CCTATTAGTTGACCATAAGGGCAACCTAAGCTCG,1.15,0.43,0.487,0.701,0.685,0.846,0.521,0.842,0.125,0.491
ACAGACAGGTGAGTGAAGGTAACTCAACTGGACG,0.515,-0.0792,-0.448,-0.39,-0.735,-0.0249,0.821,0.143,0.0922,-0.0513
CAAACTAGGTCACGAAAGGTCAAAGTAGAATGAC,7.59,8.11,8.28,7.19,2.72,6.77,10.6,8.55,6.87,8.89
ATACCAAGGTGATCGTGAGGTCGTCGATACTAAC,1.46,1.08,0.311,0.992,-0.191,1.75,0.672,0.691,0.0309,0.54
CAAACTAGGTCACAGAGGTCAAGGTCCGTGCGTA,7.39,6.46,5.6,5.68,1.33,6.48,10.1,8.21,6.84,8.39
CGACAAAGTTCAAGGTAACGTAACAGAAAGCAGC,5.84,5.54,1.97,3.29,0.658,4.63,3.59,4.67,1.47,3.46
TGTCATAGTTCAAAGGTAACGTAAGTATCCACAC,4.03,4.22,1.04,2.89,0.786,4.17,5.59,5.56,2.89,4.8
TCAGACAGGTGACGGTAACTCAGGTACGCAGTCG,-0.0449,0.58,-0.354,0.0924,-0.599,0.857,0.69,1.72,3.16,2.51
